Assay [1] in a line: AP1 Signaling Pathway (AID 357).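 Also: ME-180 reporter cells stimulated with EGF at its EC50 level; % is scaled to controls: 0 for no effect and ±100 for the full control effect.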 The following applies: ME-180 AP-1-bla reporter, EGF-induced, beta-lactamase ratio, 5 h; at 7.69 µM (top of the series) unless noted. In outline: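 First, ME-180 AP-1-bla cells were cultured overnight at 37 °C in low-serum Opti-MEM. Next, titrated compounds with EC50 EGF were incubated 5 hours. Finally, CCF4 was added for 2.5 hours and the 460/530 nm ratio recorded.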

Assay [2] concerns the target Cytochrome P450 1A2 (Homo sapiens) (UniProt P05177). Briefly: p450-cyp1a2 (AID 410; calls by dose curve; also: potency is read from the fitted curve at half-maximal effect). In outline: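 20nM CYP1A2, 100uM Luciferin-ME (=Km), 100mM KPO4; cpd 10 min RT; +NADPH regen, 60 min RT; stop/detect 20 min; luminescence. Normalized to furafylline 57 uM = full inhibition.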
A short description of assay [3]: NFAT Signaling Pathway (AID 444).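 Also: carbachol stimulus at about its EC50 of 1 µM final; % is scaled to controls: 0 for no effect and ±100 for the full control effect.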 Particulars: Jurkat NFAT-bla M1, carbachol, beta-lactamase ratio, 5 h; at 7.69 µM (top of the series) unless noted. The essentials: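 Read-out: CCF4 FRET ratio (460 nm/530 nm) after 1 h RT dye loading, used for %activity and AC50 from titration series. Cells: Jurkat NFAT-β-lactamase/M1 line, treated with compound plus 1 uM carbachol for 5 h, 37 °C.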

A short description of assay [4]: Stat Signaling Pathway (AID 446).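 Also: ME-180 cervical cancer cells given 40 pM IL-6 alongside compound; SIE-controlled beta-lactamase reporter measured as 460/530 nm FRET emission ratio; % is scaled to controls: 0 for no effect and ±100 for the full control effect.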 The following applies: ME-180 (cervical carcinoma) SIE beta-lactamase reporter, IL-6 stimulated, 5 h; at 7.69 µM (top of the series) unless noted. In outline:
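FRET read-out (405 nm excitation, 460/530 nm emission) of a beta-lactamase reporter under a STAT-inducible element in ME-180 cervical carcinoma cells. Cells with compound receive 40 pM IL-6 for 5 h. Values are normalised to AC90 stimulation and AC90 JAK-inhibitor controls.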

Assay [5] deals with Glucocorticoid receptor (Homo sapiens) (UniProt P04150). Briefly: GR-EFC Redistribution (AID 451; calls by dose curve; also: potency is read from the fitted curve at half-maximal effect). Particulars: CHO-K1 GR-EFC translocation, beta-gal luminescence, 2 h. The essentials:
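Translocation of GR-ED fusion to nuclear EA restores b-gal, read by luminescence after 1 h room-temperature detection. Engineered CHO-K1 biosensor cells, 1,000/well, exposed 2 h at 37 C to titrations up to 46 uM final.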

For assay [6], the target named is Mitogen-activated protein kinase 10 (Mus musculus) (UniProt Q61831). Briefly: JNK3 AlphaScreen Assay (AID 530).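 Also: kinase came from lysate of stimulated human HepG2 cells; signal reports phosphorylation of biotinylated GST-cJun 1-79 at Ser73 with 10 µM ATP; % is scaled to controls: 0 for no effect and ±100 for the full control effect.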 In outline:
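Kinase buffer: 20 mM Tris-HCl pH 7.6, 10 mM MgCl2, 1 mM DTT, 0.1 mM Na3VO4, 0.01% Tween-20; ATP 10 uM. Substrate biotin-GST-cJun(1-79), enzyme from activated HepG2 lysates. Detection by Ser73 phospho-antibody AlphaScreen.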

The target in assay [7] is 3',5'-cyclic-AMP phosphodiesterase 4B (Homo sapiens) (UniProt Q07343). Briefly: qHTS Assay for Inhibitors of PDE-IV (AID 607; active = well fitted activation curve with a large enough effect in the main read-out, with a control signal flat, not every such curve was filed as active; also: % of control where 0% means no effect). The essentials: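 Cell-based read-out of cAMP via a modified cyclic nucleotide-gated channel and membrane potential dye (535/590 nm) in HEK293 cells expressing PDE4 endogenously. Compounds tested up to 22.9 uM final; 100 uM RO 20-1724 reference.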
Sequence of 3',5'-cyclic-AMP phosphodiesterase 4B (Homo sapiens) (Q07343 whole entry, looked up): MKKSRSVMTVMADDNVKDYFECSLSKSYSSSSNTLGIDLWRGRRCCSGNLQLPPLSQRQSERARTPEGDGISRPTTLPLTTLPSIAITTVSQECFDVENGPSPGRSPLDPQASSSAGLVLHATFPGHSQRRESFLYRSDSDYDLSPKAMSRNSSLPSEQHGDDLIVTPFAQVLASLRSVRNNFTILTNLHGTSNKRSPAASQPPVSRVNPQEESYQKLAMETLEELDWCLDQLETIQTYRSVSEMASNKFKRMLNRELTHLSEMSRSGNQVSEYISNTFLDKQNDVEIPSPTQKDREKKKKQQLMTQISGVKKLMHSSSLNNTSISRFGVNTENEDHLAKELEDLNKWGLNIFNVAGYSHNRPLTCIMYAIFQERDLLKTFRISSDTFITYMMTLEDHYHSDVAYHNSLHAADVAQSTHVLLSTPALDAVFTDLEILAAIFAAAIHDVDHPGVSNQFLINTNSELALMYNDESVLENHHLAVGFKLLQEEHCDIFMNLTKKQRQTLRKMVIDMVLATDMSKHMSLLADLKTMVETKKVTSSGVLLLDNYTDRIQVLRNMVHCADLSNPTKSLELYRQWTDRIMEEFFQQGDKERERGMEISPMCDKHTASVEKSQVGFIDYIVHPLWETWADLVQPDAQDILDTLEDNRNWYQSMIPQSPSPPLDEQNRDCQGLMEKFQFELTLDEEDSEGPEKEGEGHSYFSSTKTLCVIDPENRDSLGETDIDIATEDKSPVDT

Assay [8] addresses Glucocorticoid receptor (Homo sapiens) (UniProt P04150). Briefly: GR-GFP Redistribution (AID 450;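 active = compounds whose dose series gives a full or clear partial fitted curve of increased nuclear translocation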; also: potency is read from the fitted curve at half-maximal effect). Particulars: U2OS GR-GFP nuclear translocation, laser cytometry, 2 h.
Assay [9] concerns the target Cytochrome P450 2C19 (Homo sapiens) (UniProt P33261). Briefly: qHTS Assay for Inhibitors and Substrates of Cytochrome P450 2C19 (AID 899; active = well fitted curve in the direction sought with a large enough effect; an effect the other way counts as inactive or inconclusive; also: nearly all actives have a fitted effect of over 60% in size; also: potency is read from the fitted curve at half-maximal effect). The essentials: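 Reactions contain 5nM enzyme, 10uM Luciferin-H EGE (KM) and 50mM KPO4; compound preincubates 10 min at 37C, NADPH regeneration starts turnover for 60 min. Luminescence after detection reagent gives activity.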
The target of assay [10] is Guanine nucleotide-binding protein G(i) subunit alpha-1 (Homo sapiens) (UniProt P63096). Briefly: qHTS Assay for Inhibitors of RGS12 GoLoco Motif Activity (Green Fluorophore) (AID 879; active = well fitted curve in the direction sought with a large enough effect; an effect the other way counts as inactive or inconclusive;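 also: 0% = labeled peptide with Gαi1 and full inhibition = labeled peptide alone without protein; negative values mean loss of peptide binding seen as reduced polarization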). In outline: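 A drop in FITC polarization marked displacement of the FITC-tagged RGS12 GoLoco peptide (10 nM) from Gαi1 (50 nM). Compounds were incubated 10 min at room temperature in Tris pH 7.5 buffer containing 150 mM NaCl, 0.1 mM GDP and 0.05% NP40; unlabeled peptide titration served as control.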
Sequence of Guanine nucleotide-binding protein G(i) subunit alpha-1 (Homo sapiens) (P63096 whole entry, looked up): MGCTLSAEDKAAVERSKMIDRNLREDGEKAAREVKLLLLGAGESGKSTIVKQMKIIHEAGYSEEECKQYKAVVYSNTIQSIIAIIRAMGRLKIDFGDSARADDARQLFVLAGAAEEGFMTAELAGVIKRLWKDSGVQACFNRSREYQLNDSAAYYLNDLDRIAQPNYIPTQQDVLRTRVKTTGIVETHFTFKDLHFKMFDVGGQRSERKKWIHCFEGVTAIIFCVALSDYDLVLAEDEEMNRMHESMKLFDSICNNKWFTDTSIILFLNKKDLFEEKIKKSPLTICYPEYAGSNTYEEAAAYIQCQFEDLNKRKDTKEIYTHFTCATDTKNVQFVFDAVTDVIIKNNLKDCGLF

Assay [11] concerns the target Cytochrome P450 3A4 (Homo sapiens) (UniProt P08684). Briefly: qHTS Assay for Activators of Cytochrome P450 3A4 (AID 885; active = well fitted curve in the direction sought with a large enough effect; an effect the other way counts as inactive or inconclusive; also: nearly all actives have a fitted effect of over 65% in size). The essentials: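 Luminescent readout of luciferin formed from 25 uM Luciferin-PPXE (KM level) by 20 nM CYP3A4 in 200 mM KPO4, with 60 min NADPH-driven reaction at room temperature after 10 min compound exposure. Ketoconazole (57 uM) defined 100% inhibition.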

A short description of assay [12]: qHTS Assay for Identification of Small Molecule Agonists for Thrombopoietin (TPO) Signaling Pathway (AID 917; active = well fitted curve in the direction sought with a large enough effect; an effect the other way counts as inactive or inconclusive; also: % is scaled to controls: 0 for no effect and ±100 for the full control effect). In outline:
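Stimulation at the TPO EC50 (26 pM final) was used to detect activators. Ba/F3 mouse cells bearing human TPO receptor and a luciferase reporter under the Glycoprotein IIb promoter were exposed to compounds for 24 hrs at 37 C.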

The target of assay [13] is Muscarinic acetylcholine receptor M1 (Rattus norvegicus) (UniProt P08482). Briefly: qHTS Assay for Antagonists of Acetylcholine Muscarinic M1 Receptor: Measurement of IP-One Response (AID 944; active = well fitted curve in the direction sought with a large enough effect; an effect the other way counts as inactive or inconclusive; also: nearly all actives have a fitted effect of over 75% in size; also: potency is read from the fitted curve at half-maximal effect). The essentials: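 Read-out: HTRF competition between d2-IP1 and Eu-cryptate anti-IP1 antibody, emission 620 and 665 nm. Stimulus was carbachol, EC80 (200 nM), for 30 min in M1-CHO cells (rat receptor), after 10 min compound pre-treatment.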
Sequence of Muscarinic acetylcholine receptor M1 (Rattus norvegicus) (P08482 whole entry, looked up): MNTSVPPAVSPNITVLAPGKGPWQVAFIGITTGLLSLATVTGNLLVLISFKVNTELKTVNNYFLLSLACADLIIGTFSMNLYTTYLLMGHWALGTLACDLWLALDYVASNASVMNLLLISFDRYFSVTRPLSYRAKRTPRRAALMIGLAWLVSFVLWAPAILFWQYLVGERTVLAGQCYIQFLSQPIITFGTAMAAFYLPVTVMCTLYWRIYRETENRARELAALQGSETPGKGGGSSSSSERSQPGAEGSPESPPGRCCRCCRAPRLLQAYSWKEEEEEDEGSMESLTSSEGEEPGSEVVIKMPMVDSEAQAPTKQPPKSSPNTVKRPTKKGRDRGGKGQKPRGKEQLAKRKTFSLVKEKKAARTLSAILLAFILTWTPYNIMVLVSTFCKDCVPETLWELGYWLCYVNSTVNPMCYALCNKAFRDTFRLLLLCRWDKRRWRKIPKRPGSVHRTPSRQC

In assay [14] the target is Pyruvate kinase (Leishmania mexicana) (UniProt Q27686). Briefly: qHTS Validation Assay for Inhibitors of Leishmania Mexicana Pyruvate Kinase (AID 945; active = well fitted curve in the direction sought with a large enough effect; an effect the other way counts as inactive or inconclusive;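 also: 0% = DMSO only neutral control wells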). In outline:
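Eight-point qHTS titrations; enzyme 0.2 nM LmPYK (E451W mutant); substrates 0.5 mM PEP, 0.1 mM ADP; 7 mM MgCl2; 1 h room temperature; PKLight luminescence normalized to neutral control.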

For assay [15], the target named is Pyruvate kinase PKM (Homo sapiens) (UniProt P14618). Briefly: qHTS Assay for Activators of Human Muscle Pyruvate Kinase (AID 954; active = well fitted curve in the direction sought with a large enough effect, not every such curve was filed as active;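 also: 0% = uninhibited enzyme and -100% = no enzyme or full thiadiazolimine inhibition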). The essentials: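 ATP production by PKM2 detected via luciferase luminescence after 1 h room-temperature reaction (0.1 nM enzyme, PEP at Km 0.5 mM, ADP 0.1 mM, pH 7.2 imidazole buffer). Inhibition scaled to no-enzyme control; activation referenced to 0.3 nM enzyme wells.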
Sequence of Pyruvate kinase PKM (Homo sapiens) (P14618 whole entry, looked up): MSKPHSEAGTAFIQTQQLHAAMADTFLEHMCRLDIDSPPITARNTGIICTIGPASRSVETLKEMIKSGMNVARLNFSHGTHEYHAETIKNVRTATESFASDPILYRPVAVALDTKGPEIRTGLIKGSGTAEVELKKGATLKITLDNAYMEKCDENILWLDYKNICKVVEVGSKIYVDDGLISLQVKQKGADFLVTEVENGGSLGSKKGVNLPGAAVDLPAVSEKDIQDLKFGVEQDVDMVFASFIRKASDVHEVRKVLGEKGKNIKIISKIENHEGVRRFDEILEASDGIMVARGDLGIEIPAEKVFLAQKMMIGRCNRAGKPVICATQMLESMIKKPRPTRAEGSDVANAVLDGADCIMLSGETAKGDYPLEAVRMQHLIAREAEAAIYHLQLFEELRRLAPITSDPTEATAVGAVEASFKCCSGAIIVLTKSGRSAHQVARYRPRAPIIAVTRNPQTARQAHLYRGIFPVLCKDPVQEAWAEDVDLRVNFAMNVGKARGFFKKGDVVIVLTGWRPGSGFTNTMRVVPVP

Assay [16] has as its target Alpha-galactosidase (Coffea arabica) (UniProt Q42656). Briefly: Counterscreen for Glucocerebrosidase Inhibitors: qHTS Assay for Coffee Bean alpha-Galactosidase at pH 4.5 (AID 957; active = well fitted curve in the direction sought with a large enough effect; an effect the other way counts as inactive or inconclusive;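 also: plate controls were enzyme alone for no effect and no enzyme for full effect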). The essentials: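 Fluorogenic read-out: 4-methylumbelliferone at Ex 365/Em 440 nm after NaOH/glycine stop (pH 10). Enzyme 2 nM, 4-MU-alpha-galactoside 80 uM, citrate buffer pH 4.5, 20 min RT; normalized to no-enzyme and enzyme controls.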

The target in assay [17] is Alpha-galactosidase A (Homo sapiens) (UniProt P06280). Briefly: Counterscreen for Glucocerebrosidase Inhibitors: qHTS Assay for Human alpha-Galactosidase at pH 4.5 (AID 992; active = well fitted curve in the direction sought with a large enough effect; an effect the other way counts as inactive or inconclusive; also: 0% is about no effect). In outline:
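Fluorogenic 1536-well qHTS at pH 4.5 (citrate, Tween-20): 2 nM enzyme, 80 uM 4-MU-alpha-galactoside, 20 min room temperature, NaOH/glycine stop. Titration 0.7 nM to 77 uM, data normalized to no-enzyme and full-activity controls, Hill-fitted AC50.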

Assay [18] has as its target alpha-glucosidase (Oryza sativa, rice) (UniProt Q653V4). Briefly: Counterscreen for Glucocerebrosidase Inhibitors: qHTS Assay for Rice alpha-Glucosidase at pH 5.0 (AID 997; active = well fitted curve in the direction sought with a large enough effect; an effect the other way counts as inactive or inconclusive;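 also: 0% = full activity with enzyme and -100% = basal without enzyme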). In outline:
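Endpoint fluorogenic assay at pH 5.0: compounds (0.7 nM to 77 uM) titrated against 4 nM rice enzyme and 400 uM 4-MU-alpha-glucoside for 20 min at room temperature; NaOH/glycine stop, read ex 365/em 440 nm, Hill-fitted AC50.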

In assay [19] the target is Alpha-galactosidase (Coffea arabica) (UniProt Q42656). Briefly: Counterscreen for Glucocerebrosidase Inhibitors: qHTS Assay for Coffee Bean alpha-Galactosidase at pH 5.9 (AID 998; active = well fitted curve in the direction sought with a large enough effect; an effect the other way counts as inactive or inconclusive;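 also: plate controls were uninhibited enzyme for no effect and no-enzyme basal signal for full effect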). The essentials:
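Fluorogenic 4-MU substrate hydrolysis, 80 uM substrate and 2 nM coffee bean alpha-galactosidase, pH 5.9 citrate buffer, 20 min at room temperature, then NaOH/glycine stop. Titration 0.7 nM–77 uM, normalized to no-enzyme and enzyme controls, AC50 via Hill equation.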

The values that follow come from PubChem BioAssay (NCATS).

Values joined by “and” are separate entries in the source; they are usually repeats but may differ in a detail not shown here. Equal values may be shown once. Values without a mark were called inactive. Inconclusive results are not listed. Active and inactive are the calls of the source. Unless noted, calls follow the shape of the dose curve; as a rule, active = well fitted curve in either direction with a large enough effect (not every such curve was filed as active); inconclusive = small, poorly fitted or top-dose-only effect, or another doubt; inactive = flat fitted curve, though single readings scatter.

Sequence of Cytochrome P450 1A2 (Homo sapiens) (P05177 whole entry, looked up): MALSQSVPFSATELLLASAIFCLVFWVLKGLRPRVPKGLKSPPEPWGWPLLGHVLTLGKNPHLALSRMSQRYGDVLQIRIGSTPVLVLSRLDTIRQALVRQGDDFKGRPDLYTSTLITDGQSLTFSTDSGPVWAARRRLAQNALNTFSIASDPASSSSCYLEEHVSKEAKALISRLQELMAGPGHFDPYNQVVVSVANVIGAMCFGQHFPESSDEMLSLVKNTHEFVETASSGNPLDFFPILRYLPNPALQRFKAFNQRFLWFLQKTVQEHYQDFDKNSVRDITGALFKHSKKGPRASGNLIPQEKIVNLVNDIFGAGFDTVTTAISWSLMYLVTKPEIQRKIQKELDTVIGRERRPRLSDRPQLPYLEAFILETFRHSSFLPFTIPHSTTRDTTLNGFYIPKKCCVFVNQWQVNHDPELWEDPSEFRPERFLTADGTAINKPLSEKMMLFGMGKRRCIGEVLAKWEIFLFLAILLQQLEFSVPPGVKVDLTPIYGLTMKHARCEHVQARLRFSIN
Sequence of Glucocorticoid receptor (Homo sapiens) (P04150 whole entry, looked up, the tested form may be a part): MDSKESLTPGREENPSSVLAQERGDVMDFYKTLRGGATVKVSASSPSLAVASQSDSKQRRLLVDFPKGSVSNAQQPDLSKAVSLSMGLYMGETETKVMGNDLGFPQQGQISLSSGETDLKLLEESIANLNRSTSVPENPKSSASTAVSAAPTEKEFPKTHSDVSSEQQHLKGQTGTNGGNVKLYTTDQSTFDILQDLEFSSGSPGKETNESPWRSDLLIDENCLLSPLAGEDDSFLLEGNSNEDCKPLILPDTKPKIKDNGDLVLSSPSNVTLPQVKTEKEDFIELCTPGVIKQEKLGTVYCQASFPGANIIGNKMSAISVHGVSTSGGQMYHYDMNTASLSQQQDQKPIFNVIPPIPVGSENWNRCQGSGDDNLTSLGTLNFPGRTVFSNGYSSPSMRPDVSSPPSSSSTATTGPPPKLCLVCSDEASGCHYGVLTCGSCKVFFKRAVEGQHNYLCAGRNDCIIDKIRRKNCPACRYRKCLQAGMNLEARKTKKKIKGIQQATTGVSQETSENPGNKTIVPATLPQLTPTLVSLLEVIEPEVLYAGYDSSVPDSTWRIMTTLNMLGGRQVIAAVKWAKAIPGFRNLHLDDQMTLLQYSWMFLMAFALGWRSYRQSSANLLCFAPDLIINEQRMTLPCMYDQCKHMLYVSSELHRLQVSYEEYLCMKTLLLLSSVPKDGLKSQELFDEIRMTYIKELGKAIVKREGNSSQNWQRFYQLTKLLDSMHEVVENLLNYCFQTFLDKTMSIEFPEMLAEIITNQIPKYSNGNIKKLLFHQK
Sequence of Alpha-galactosidase (Coffea arabica) (Q42656 whole entry, looked up): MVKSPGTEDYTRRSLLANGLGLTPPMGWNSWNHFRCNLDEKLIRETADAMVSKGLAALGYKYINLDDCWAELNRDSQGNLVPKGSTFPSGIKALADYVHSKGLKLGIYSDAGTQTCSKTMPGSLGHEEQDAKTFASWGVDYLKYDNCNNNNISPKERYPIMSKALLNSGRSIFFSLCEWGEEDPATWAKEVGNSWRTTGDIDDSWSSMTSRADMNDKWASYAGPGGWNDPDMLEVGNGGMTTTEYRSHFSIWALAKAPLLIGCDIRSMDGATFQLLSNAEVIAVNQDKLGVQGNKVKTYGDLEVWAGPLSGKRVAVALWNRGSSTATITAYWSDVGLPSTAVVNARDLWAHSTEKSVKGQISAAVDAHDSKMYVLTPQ
Sequence of Alpha-galactosidase A (Homo sapiens) (P06280 whole entry, looked up): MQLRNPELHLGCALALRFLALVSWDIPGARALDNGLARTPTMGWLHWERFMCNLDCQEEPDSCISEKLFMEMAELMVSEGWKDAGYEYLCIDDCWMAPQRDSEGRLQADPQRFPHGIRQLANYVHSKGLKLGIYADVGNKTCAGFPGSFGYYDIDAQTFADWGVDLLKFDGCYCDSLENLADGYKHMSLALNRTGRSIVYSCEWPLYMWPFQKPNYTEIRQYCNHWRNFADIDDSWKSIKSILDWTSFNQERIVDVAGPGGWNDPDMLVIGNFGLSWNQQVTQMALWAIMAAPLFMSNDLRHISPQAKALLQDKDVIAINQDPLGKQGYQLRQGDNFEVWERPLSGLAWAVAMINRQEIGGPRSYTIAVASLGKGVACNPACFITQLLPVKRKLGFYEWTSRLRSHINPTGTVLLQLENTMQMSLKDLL
Sequence of Cytochrome P450 2C19 (Homo sapiens) (P33261 whole entry, looked up): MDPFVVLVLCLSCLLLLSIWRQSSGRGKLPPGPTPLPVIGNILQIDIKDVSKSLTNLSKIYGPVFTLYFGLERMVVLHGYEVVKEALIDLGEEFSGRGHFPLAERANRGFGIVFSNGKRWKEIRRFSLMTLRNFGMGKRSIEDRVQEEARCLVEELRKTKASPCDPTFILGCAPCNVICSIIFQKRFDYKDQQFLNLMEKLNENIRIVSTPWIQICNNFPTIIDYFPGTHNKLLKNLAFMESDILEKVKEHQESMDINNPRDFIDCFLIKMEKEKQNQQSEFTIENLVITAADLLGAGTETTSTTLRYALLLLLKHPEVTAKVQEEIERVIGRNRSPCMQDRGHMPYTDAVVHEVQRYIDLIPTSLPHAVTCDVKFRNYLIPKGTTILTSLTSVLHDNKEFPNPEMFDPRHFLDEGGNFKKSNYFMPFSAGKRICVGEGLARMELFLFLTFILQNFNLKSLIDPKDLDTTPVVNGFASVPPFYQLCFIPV

In the case of `O=C(O)[C@@H](O)[C@@H](O)[C@@H]1[O][Sb][O][C@@H]1CO`, the activity change, negative = inhibition in [1] was 4.54%; in [2] it was -5.1% [at 2.29 µM]; in [3] it was 5.74%; in [6] it was 1.63% [at 11.4 µM]. Besides, the activity, negative = inhibition in assay [4] was 1.94%. Further, the Potency in [5] is more than 9.22 µM. Further, the result in [7] was inactive.
Regarding `CC(C)[C@@]1(NC(=O)[C@H]2C[C@H]3c4cccc5[nH]cc(c45)C[C@@H]3N(C)C2)O[C@]2(O)[C@H]3CCCN3C(=O)[C@H](Cc3ccccc3)N2C1=O`, the activity change, negative = inhibition is -10% [at 38 µM] in assay [1] and 1.76% [at 38 µM] in [3]. Moreover, the Potency result in [2] and in [6] was “inactive” throughout. Moreover, the activity, negative = inhibition in assay [4] is -34.2% [at 38 µM]. Besides, the Potency was more than 46 µM in [8] and 6.31 µM (active) in assay [9]. Further, the compound was classed as inactive in assay [7].
`COC(=O)c1c(C)ccc2c(O)c3c(cc12)C(=O)c1c2c(cc(O)c1C3=O)[C@@]1(C)O[C@@](C)(O2)[C@@H](O)[C@H](N(C)C)[C@H]1O`: the Potency in assay [2] is 5.01 µM (active); in [8] it was more than 46 µM; in assay [5], more than 9.22 µM. In [3], the activity change, negative = inhibition was -7.69%. In [4], the activity, negative = inhibition is 10.6%. Besides, the call in [7] was inactive.
Consider `COc1cccc2c1C(=O)c1c(O)c3c(c(O)c1C2=O)C[C@](O)(/C(C)=N\O)C[C@@H]3O[C@H]1C[C@H](N)[C@@H](O)[C@H](C)O1`, for which the activity change, negative = inhibition in [1] is 26.1%; in assay [3], -24.2%; in assay [6], -16.4% [at 11.4 µM]. Also, the figures for the Potency in assay [8] and in assay [5] were more than 46 µM and more than 9.22 µM, respectively. Also, the call in assay [7] was inactive.
In the case of `C[Se]C[C@@H](N)C(=O)O`, the activity change, negative = inhibition in assay [1] is 1.98% [at 38 µM]; in [3], 5.06% [at 38 µM]. For the same compound, the Potency result in assay [2], in assay [6], in assay [11], in assay [9] and in assay [13] was “inactive” in each case. Further, the activity, negative = inhibition in assay [4] is -28.4% [at 38 µM]. Further, the Potency in [8] was more than 46 µM. The outcome in assay [7], in assay [10], in assay [12], in assay [14], in assay [15] and in assay [16] was inactive. Besides, the call in assay [17], in assay [18] and in assay [19] was inactive.
For `CC(=O)c1c(O)c(C)c(O)c(Cc2c(O)c3c(c(C(=O)/C=C\c4ccccc4)c2O)OC(C)(C)C=C3)c1O`, the activity change, negative = inhibition in assay [1] is -26.6% [at 38 µM]. Besides, the Potency was 12.6 µM (active) and 31.6 µM (active) in assay [2]; more than 46 µM in [8]; more than 46 µM in assay [5]; 2 µM (active) in assay [9]. Moreover, the activity, negative = inhibition in [4] was -35.6% [at 38 µM]. For the same compound, the Potency result in assay [6], in assay [11] and in assay [13] was “inactive” in each case. Moreover, the compound was classed as inactive in [7], in assay [10], in assay [14], in [15], in assay [16] and in assay [17]. For the same compound, the call in assay [18] and in assay [19] was inactive.
As to `O=C(Nc1cc[c]([Sb](=[O])([OH])[OH])cc1)c1ccccc1`, the activity change, negative = inhibition in assay [1] was -1.71%; in assay [3], 23.1%; in assay [6], -0.0598% [at 11.4 µM]. Further, the Potency in assay [2] is 5.01 µM (active); in assay [8] it was more than 46 µM. The activity, negative = inhibition in assay [4] is -1.59%. In addition, the call in [7] was inactive. In [9], the Potency entry is “inactive”.
For the compound `CCCN1CC[C@@H]2c3cc(O)ccc3CC[C@H]21`, the results for the activity change, negative = inhibition in [1] and in assay [3] were -14.4% [at 38 µM] and -28.7% [at 38 µM], respectively. Further, the Potency entry in [2] is “inactive”. The activity, negative = inhibition in [4] is -6.76% [at 38 µM]. The Potency is more than 46 µM in assay [8] and 14.1 µM (active) in [13]. Also, the outcome in [7], in [10], in [12], in [14], in assay [15] and in [16] was inactive. For the same compound, the outcome in assay [17], in assay [18] and in [19] was inactive.
For the compound `CC[C@@H]1CN2CCc3cc(OC)c(OC)cc3[C@H]2C[C@@H]1C[C@@H]1NCCc2cc(O)c(OC)cc21`, the activity change, negative = inhibition in [1] was -117% [at 17.2 µM] (active); in assay [3], -126% [at 17.2 µM] (active). Also, the Potency entry in [2] and in assay [6] was “inactive” each time. In addition, the activity, negative = inhibition in assay [4] was -100% [at 17.2 µM] (active). The Potency in assay [5] was more than 20.6 µM.
